The source of these data is PubChem BioAssay (NCATS).

Experiment [1] in a line: High-throughput drug toxicity screening in the BPDCN cell line Cal-1 (AID 1224825; call rule not given here). Particulars: Cal-1 BPDCN cell viability, qHTS; at 45.8 µM (top of the series) unless noted. The procedure, abridged: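 Exponentially growing Cal-1 cells, 500 per well in phenol red-free RPMI with 10% FBS, were exposed to compounds for 48 h at 37 °C, 5% CO2. Viability was read by CellTiter-Glo luminescence and normalised to DMSO (100%) and 9.2 uM bortezomib (0%).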
(Quantitative high-throughput screening tests each substance at several concentrations.)

Experiment [2] can be described thus: qHTS assay for measurement of the activity of small molecule inhibitors on Zika virus induced Caspase-3 activity in human iPSC derived neural progenitor cells (hNPCs) (AID 1224857). Further: nearly all actives have a fitted effect of over 65% in size. Further: potency means the concentration at half of the fitted maximal effect. In a few lines: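 Values are percent inhibition of virus-induced caspase-3/7 signal, scaled between uninfected cells and ZIKV-infected cells. Infection used 2 FFU/cell for 6 h after 1 h compound exposure.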

Experiment [3] in a line: qHTS assay for measurement of the activity of small molecule inhibitors on Zika virus induced Caspase-3 activity in human astrocytoma cells (AID 1224859). Further: potency means the concentration at half of the fitted maximal effect. The procedure, abridged: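 Compound added 1 h pre-infection; ZIKV 2 FFU/cell on SNB-19 cells, 6 h, 37 C/5% CO2. Caspase-Glo 3/7 luminescence; values as % inhibition of ZIKV-induced caspase activity.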
Experiment [4] is described as follows: qHTS Screen of the MIPE 4.0 Collection Against Ewings Sarcoma (RDES) (AID 1259252). Further: nearly all actives have a fitted effect of over 35% in size. Further: potency means the concentration at half of the fitted maximal effect. The procedure, abridged:
(§1)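 Compound titrations go onto adherent log-phase cells 4 h after seeding, incubate 48 h at 37C, then CellTiter-Glo luminescence reports viability relative to DMSO and cell-free controls.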

Experiment [5] in a line: qHTS Screen of the MIPE 4.0 Collection Against Ewings Sarcoma (EW8) (AID 1259255). Further: nearly all actives have a fitted effect of over 35% in size. Further: potency means the concentration at half of the fitted maximal effect.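 On viability: 100% = DMSO-treated cells and 0% = medium-only wells without cells.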 In a few lines:
as §1

The nature of experiment [6]: qHTS Screen of the MIPE 4.0 Collection Against Ewings Sarcoma (TC32) (AID 1259256). Further: nearly all actives have a fitted effect of over 45% in size. Further: potency means the concentration at half of the fitted maximal effect. In a few lines:
as §1

The nature of experiment [7]: qHTS assay to identify small molecule inhibitors of chordoma cells - UCH-1 (AID 1259355). Further: on the % scale 0 is the no-effect control and ±100 the full control effect; nearly all actives have a fitted effect of over 55% in size. In a few lines:
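Luminescent ATP read-out (CellTiter-Glo, 30min at room temperature) measured viability of UCH-1 cells exposed for 48hr to test drugs at 15 concentrations, co-dosed with a five-agent combination of auranofin, camptothecin, doxorubicin, rubitecan and topotecan.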

Experiment [8] can be described thus: qHTS assay to identify small molecule inhibitors of chordoma cells - UCH-2 (AID 1259356). Further: on the % scale 0 is the no-effect control and ±100 the full control effect.
A short description of experiment [9]: P-glycoprotein substrates identified in KB-8-5-11 adenocarcinoma cell line, qHTS therapeutic library screen (AID 1346987). Further: nearly all actives have a fitted effect of over 65% in size. Further: potency means the concentration at half of the fitted maximal effect. In a few lines:
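P-gp-mediated resistance screen: KB-8-5-11 cells treated 72 h with compounds in dose-response. CellTiter-Glo viability.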

Experiment [10] deals with Atrial natriuretic peptide receptor 1 (Homo sapiens) (UniProt P16066). Kind of experiment: Natriuretic polypeptide receptor (hNpr1) antagonism - Pilot screen (AID 1347049; calls by dose curve;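 further: agonist-evoked cGMP luminescence read 20 min after hNppA addition; on the % scale 0 is the no-effect control and ±100 the full control effect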). The procedure, abridged:
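HEK293 cells co-expressing hNpr1 and the GloSensor pGS-40F cGMP luciferase sensor were preloaded with 2% GloSensor reagent for 2 h. Compounds were added for 30 min at room temperature, then cells were stimulated with 0.1 nM hNppA for 20 min before luminescence readout.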

Experiment [11] concerns the target Tyrosine-protein phosphatase non-receptor type substrate 1 (Homo sapiens) + Leukocyte surface antigen CD47 (Homo sapiens) (UniProt P78324+Q08722). The experiment in a line: CD47-SIRPalpha protein protein interaction - LANCE assay qHTS validation (AID 1347057; active means well fitted curve in the direction sought with a large enough effect in the signal ratio, with a control signal flat, not every such curve was filed as active; the % refers to the signal ratio; further: 0% is about no effect). In a few lines: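 First, His-tagged CD47 and Eu-labelled anti-His antibody met the compound for 30 min; next, site-specifically biotinylated SIRPalpha was added for 30 min; finally streptavidin-APC was added before reading the TR-FRET ratio.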
For orientation: Time-resolved FRET reads energy transfer from a long-lived donor to a nearby acceptor.

Experiment [12] can be described thus: NS1 protein of Zika virus - qHTS assay to identify small molecule inhibitors in human HEK 293 cells (AID 1347053).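 Further: plate controls were infected untreated cells for no effect and uninfected cells for full effect; nearly all actives have a fitted effect of over 55% in size.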 In a few lines:
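HEK 293; 20 h pre-culture, 37 C/5% CO2; cpd 1 h pre-infection; ZIKV MR766, MOI = 0.5, 24 h, 37 C; TR-FRET NS1 readout (two anti-NS1 Abs); norm. to no-virus vs infected.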

The nature of experiment [13]: Identifying Small Molecule Inhibitors of Pancreatic Cancer Stem Cells (A2780, Spheroid) (AID 1259357).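 Further: compound exposure lasted 48 h before the ATP luminescence read; 100% = DMSO treated cells and 0% = wells without cells.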 Particulars: Potency: A2780 spheroid viability. In a few lines: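 Monolayer and spheroid cultures are compared. Spheroids form over 14 days in stem cell medium on hydrogel-coated low-attachment plates, then are exposed to compound for 48 h before CellTiter-Glo luminescence.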

Experiment [14] in a line: Identifying Small Molecule Inhibitors of Pancreatic Cancer Stem Cells (SN12C, Adherent) (AID 1259358).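 Further: cell survival measured after 48 h of compound exposure.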 The procedure, abridged: (§2)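 Viability is scored by CellTiter-Glo luminescence 48 h after dosing, expressed as percent activity against vehicle and no-cell references. Spheroid formats rely on cells cultured 14 days in stem cell media beforehand.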
A short description of experiment [15]: Identifying Small Molecule Inhibitors of Pancreatic Cancer Stem Cells (A278, Adherent) (AID 1259361).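 Further: 100% = DMSO-treated cells and 0% = cell-free media-only wells; nearly all actives have a fitted effect of over 35% in size.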 The procedure, abridged: as §2
Experiment [16] in a line: P-glycoprotein substrates identified in KB-3-1 adenocarcinoma cell line, qHTS therapeutic library screen (AID 1346986). Further: nearly all actives have a fitted effect of over 60% in size.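 Further: potency means the concentration at half of the fitted maximal effect; potency is for cytotoxicity meaning loss of cell viability.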 The procedure, abridged: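 KB-3-1 parental cells and P-gp-overexpressing KB-8-5-11 (colchicine omitted during assay) plated at 500 cells/well, dosed in dose-response, incubated 72 h at 37 degree C. CellTiter-Glo luminescence read; KB-8-5-11 also tested with tariquidar.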

Experiment [17] in a line: qHTS Screen of the MIPE 4.0 Collection Against Ewings Sarcoma (TC71) (AID 1259253). Further: nearly all actives have a fitted effect of over 40% in size. Further: potency means the concentration at half of the fitted maximal effect. The procedure, abridged: as §1

Values joined by “and” are separate entries in the source; they are usually repeats but may differ in a detail not shown here. Equal values may be shown once. Inconclusive results are not listed. Some structures have more than one record in an assay (separate samples or runs), and their calls can disagree. Active and inactive are the calls of the source. Unless noted, the call rests on the fitted dose curve; in most records, active means well fitted curve in the direction sought with a large enough effect; inconclusive means small, poorly fitted or top-dose-only effect, or another doubt; inactive means no such curve, though single readings can be large; an effect the other way counts as inactive or inconclusive.

Sequence of Tyrosine-protein phosphatase non-receptor type substrate 1 (Homo sapiens) + Leukocyte surface antigen CD47 (Homo sapiens) (P78324 whole entry, looked up): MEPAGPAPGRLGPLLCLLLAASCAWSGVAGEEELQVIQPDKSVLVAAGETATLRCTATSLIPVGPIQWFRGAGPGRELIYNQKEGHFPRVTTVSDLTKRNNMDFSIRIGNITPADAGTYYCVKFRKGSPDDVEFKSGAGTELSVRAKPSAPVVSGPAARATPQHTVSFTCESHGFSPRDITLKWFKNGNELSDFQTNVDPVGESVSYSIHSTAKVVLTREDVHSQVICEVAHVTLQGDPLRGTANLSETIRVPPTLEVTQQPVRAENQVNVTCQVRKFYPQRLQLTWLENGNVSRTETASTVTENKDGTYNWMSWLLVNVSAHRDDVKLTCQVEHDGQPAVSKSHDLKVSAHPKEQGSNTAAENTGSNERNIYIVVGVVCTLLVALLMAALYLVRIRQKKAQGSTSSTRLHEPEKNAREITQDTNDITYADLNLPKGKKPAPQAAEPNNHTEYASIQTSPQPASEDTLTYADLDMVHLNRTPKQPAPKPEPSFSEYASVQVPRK
Sequence of Tyrosine-protein phosphatase non-receptor type substrate 1 (Homo sapiens) + Leukocyte surface antigen CD47 (Homo sapiens) (Q08722 whole entry, looked up): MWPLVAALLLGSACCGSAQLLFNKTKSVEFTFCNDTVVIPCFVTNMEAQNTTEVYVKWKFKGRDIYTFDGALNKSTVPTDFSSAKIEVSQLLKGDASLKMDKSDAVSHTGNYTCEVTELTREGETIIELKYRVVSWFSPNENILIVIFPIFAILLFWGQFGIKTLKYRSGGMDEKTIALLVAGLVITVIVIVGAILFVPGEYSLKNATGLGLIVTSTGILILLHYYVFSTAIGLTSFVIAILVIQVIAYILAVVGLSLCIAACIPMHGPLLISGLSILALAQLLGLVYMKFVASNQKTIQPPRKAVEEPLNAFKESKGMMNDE
Sequence of Atrial natriuretic peptide receptor 1 (Homo sapiens) (P16066 whole entry, looked up): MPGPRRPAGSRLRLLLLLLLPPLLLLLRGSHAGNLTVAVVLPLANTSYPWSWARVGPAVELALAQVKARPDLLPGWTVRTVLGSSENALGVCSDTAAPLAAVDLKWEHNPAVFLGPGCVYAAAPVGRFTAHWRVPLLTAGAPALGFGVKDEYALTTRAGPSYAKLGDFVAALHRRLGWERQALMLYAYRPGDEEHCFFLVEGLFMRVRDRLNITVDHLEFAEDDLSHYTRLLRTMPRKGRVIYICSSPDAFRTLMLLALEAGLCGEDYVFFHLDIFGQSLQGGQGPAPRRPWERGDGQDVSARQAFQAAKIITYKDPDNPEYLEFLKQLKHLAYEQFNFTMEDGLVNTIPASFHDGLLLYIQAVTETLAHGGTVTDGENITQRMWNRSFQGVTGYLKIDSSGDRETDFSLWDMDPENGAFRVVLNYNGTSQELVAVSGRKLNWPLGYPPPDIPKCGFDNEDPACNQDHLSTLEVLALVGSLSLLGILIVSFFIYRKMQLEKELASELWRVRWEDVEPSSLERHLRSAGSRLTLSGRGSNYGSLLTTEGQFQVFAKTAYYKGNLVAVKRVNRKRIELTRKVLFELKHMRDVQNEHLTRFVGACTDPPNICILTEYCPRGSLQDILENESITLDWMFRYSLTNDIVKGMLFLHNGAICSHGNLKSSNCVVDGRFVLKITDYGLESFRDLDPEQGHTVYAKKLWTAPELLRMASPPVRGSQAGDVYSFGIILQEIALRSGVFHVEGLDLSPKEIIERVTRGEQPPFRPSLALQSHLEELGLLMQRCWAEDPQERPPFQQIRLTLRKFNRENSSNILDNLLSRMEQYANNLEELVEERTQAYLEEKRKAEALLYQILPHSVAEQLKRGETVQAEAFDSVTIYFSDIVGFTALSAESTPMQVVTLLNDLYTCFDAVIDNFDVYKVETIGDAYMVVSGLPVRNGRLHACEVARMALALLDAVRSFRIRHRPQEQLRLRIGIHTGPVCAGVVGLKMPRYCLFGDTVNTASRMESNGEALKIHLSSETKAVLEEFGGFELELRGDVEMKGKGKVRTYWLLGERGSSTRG

For `C[C@]12CCC(=O)C=C1CC[C@@H]1[C@H]2[C@@H](O)C[C@@]2(C)[C@H]1CC[C@]2(O)C(=O)CO`, the viability (% of control) in experiment [1] turned out to be 71.5%. Moreover, the Potency entry in experiment [2], in experiment [3], in experiment [5], in [6], in experiment [7] and in experiment [8] was “inactive” throughout. The Potency entry in [9] was “inactive”. Moreover, the Potency in experiment [4] is 20.9 µM (active).
As to `CN(C)C(=O)COC(=O)Cc1ccc(OC(=O)c2ccc(N=C(N)N)cc2)cc1`, the viability (% of control) in [1] is 104%. The Potency result in [2], in experiment [3], in [7], in [8] and in [9] was “inactive” throughout. The values for the Potency in experiment [4] and in [6] were 16.6 µM (active) and 0.0469 µM (active), respectively.
On to `CC1(C)C(=O)N(CCN2CCC(C(=O)c3ccc(F)cc3)CC2)c2ccccc21`, for which the viability (% of control) in [1] stood at 85.6%. Besides, the Potency entry in experiment [2], in experiment [3], in experiment [4], in [5], in [9] and in [10] was “inactive” each time. Moreover, the result in [11] was inactive.
Consider `CCCCN(CCCC)CCC(O)c1cc2c(Cl)cc(Cl)cc2c2cc(C(F)(F)F)ccc12` (configuration not stated), for which the viability (% of control) in experiment [1] was 64.8%. Besides, the Potency entry in experiment [2], in experiment [3], in [4], in experiment [5] and in [8] was “inactive” in each case.
`OC(CN1CCN(c2cccc(Cl)c2)CC1)C(c1ccccc1)c1ccccc1` (configuration not stated): the viability (% of control) in experiment [1] is 88.8%. The Potency entry in [2], in experiment [3], in experiment [4], in [9] and in experiment [12] was “inactive” each time. Further, in experiment [6], the Potency is 16.6 µM (active).
In the case of `O=c1cc(N2CCOCC2)oc2c(-c3ccccc3)cccc12`, the viability (% of control) in [1] is 36.2%. For the same compound, the Potency entry in experiment [2], in experiment [3], in experiment [10] and in experiment [12] was “inactive” in each case. Further, the Potency was 13.2 µM (active) in [4]; 18.7 µM (active) in [5]; 5.9 µM (active) and 20 µM (active) in experiment [9]. The result in experiment [11] was inactive.
As for `O=C(O)c1cccc(-c2noc(-c3ccccc3F)n2)c1`, in experiment [1], the viability (% of control) is 93.8%. Moreover, the Potency entry in experiment [2], in experiment [3], in [6], in [7], in experiment [8] and in experiment [9] was “inactive” each time.
On to `Cc1cccc(C#Cc2ccccc2)n1`, for which the viability (% of control) in [1] is 57.2%. The Potency entry is “inactive and 6.31 µM (active)” in experiment [2]; “inactive and 3.98 µM (active)” in [3]; 18.7 µM (active) in experiment [5]. Moreover, the Potency result in experiment [13], in experiment [14], in experiment [9] and in experiment [12] was “inactive” each time. In [15], the IC50 (viability decrease) result was “inactive”. Besides, the result in experiment [11] was inactive.
Turning to `CCCOc1ccc2nc(NC(=O)OC)[nH]c2c1`, in experiment [1], the viability (% of control) amounted to 14.2%. For the same compound, the Potency entry in [2], in [3], in [6] and in [8] was “inactive” each time. For the same compound, the Potency in experiment [5] was 0.0066 µM (active); in experiment [16] it was 0.291 µM (active).
Regarding `C=C(c1ccc(C(=O)O)cc1)c1cc2c(cc1C)C(C)(C)CCC2(C)C`, the viability (% of control) in [1] was 89.3%. Moreover, the Potency entry in experiment [2], in experiment [3], in [17], in experiment [6], in experiment [7] and in experiment [8] was “inactive” each time. Also, the Potency entry in experiment [9] and in experiment [12] was “inactive” each time.
Take `O=C(NC(Cc1cc(=O)[nH]c2ccccc12)C(=O)O)c1ccc(Cl)cc1` (configuration not stated): the viability (% of control) in experiment [1] was 108%. For the same compound, the Potency result in [2], in [3], in experiment [5], in [6], in [7] and in experiment [8] was “inactive” each time. For the same compound, the Potency entry in experiment [16] and in experiment [9] was “inactive” in each case.
Turning to `Cc1nccn1CC1CCc2c(c3ccccc3n2C)C1=O` (configuration not stated), the viability (% of control) in [1] stood at 92.7%. In addition, the Potency entry in [2], in experiment [3], in experiment [5], in [16] and in [9] was “inactive” throughout. For the same compound, the Potency in experiment [17] is 16.6 µM (active); in [6], 13.2 µM (active).
